From PubChem BioAssay (NCATS)
Records with an inconclusive call do not appear. The source made the active and inactive calls. Calls follow the shape of the dose curve; as a rule, active = well fitted curve in the direction sought with a large enough effect; inconclusive = small, poorly fitted or top-dose-only effect, or another doubt; inactive = no such curve, though single readings can be large; an effect the other way counts as inactive or inconclusive.

Assays:
[1] = qHTS assay for measurement of the activity of small molecule inhibitors on Zika virus induced Caspase-3 activity in human iPSC derived neural progenitor cells (hNPCs) (AID 1224857); also: % of control where 0% means no effect; nearly all actives have a fitted effect of over 65% in size
How it was run: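 Pretreat hNPCs with compound 1 h; infect ZIKV 2 FFU/cell; 6 h 37 C, 5% CO2; Caspase-Glo 3/7, 30 min RT; luminescence; normalize to no-virus and virus-only wells.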

[2] = qHTS assay for measurement of the activity of small molecule inhibitors on Zika virus induced Caspase-3 activity in human astrocytoma cells (AID 1224859);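 also: plate controls were ZIKV-infected untreated cells for no effect and uninfected cells for full effect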
How it was run: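 Human SNB-19 astrocytoma cells in RPMI 1640 with 10% FBS receive compound one hour ahead of Zika virus at 2 FFU/cell. After 6 h infection, caspase-3/7 activity is detected by Caspase-Glo luminescence.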

[3] = qHTS assay to identify small molecule inhibitors of chordoma cells - UCH-1 (AID 1259355); also: % is scaled to controls: 0 for no effect and ±100 for the full control effect; nearly all actives have a fitted effect of over 55% in size
How it was run: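 Cells (800/well) were seeded and left overnight at 37 C, 5% CO2, then treated with drugs at 15 concentrations plus a combination mix of auranofin, camptothecin, doxorubicin, rubitecan and topotecan. Viability after 48hr was read by CellTiter-Glo luminescence.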

[4] = qHTS assay to identify small molecule inhibitors of chordoma cells - UCH-2 (AID 1259356); also: series mostly up to about 46 µM; % is scaled to controls: 0 for no effect and ±100 for the full control effect
[5] = P-glycoprotein substrates identified in KB-8-5-11 adenocarcinoma cell line, qHTS therapeutic library screen (AID 1346987); conditions: outcome: dose series up to 44.5 µM; also: series mostly up to about 44 µM; % is scaled to controls: 0 for no effect and ±100 for the full control effect; nearly all actives have a fitted effect of over 65% in size
How it was run: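 KB-8-5-11: colchicine-selected sub-line of KB-3-1 over-expressing P-gp; assay medium lacked colchicine. 72 h drug exposure at 37 degree C, CellTiter-Glo.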

[6] = NS1 protein of Zika virus - qHTS assay to identify small molecule inhibitors in human HEK 293 cells (AID 1347053);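 also: series mostly up to about 46 µM; plate controls were infected untreated cells for no effect and uninfected cells for full effect; nearly all actives have a fitted effect of over 55% in size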
How it was run: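 HEK 293; 20 h pre-culture, 37 C/5% CO2; cpd 1 h pre-infection; ZIKV MR766, MOI = 0.5, 24 h, 37 C; TR-FRET NS1 readout (two anti-NS1 Abs); norm. to no-virus vs infected.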

[7] = qHTS of pediatric cancer cell lines to identify multiple opportunities for drug repurposing: Primary screen for TC32 cells (AID 1347089); also: % is scaled to controls: 0 for no effect and ±100 for the full control effect; nearly all actives have a fitted effect of over 60% in size
How it was run: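 Luminescent CellTiter-Glo read-out of metabolically active TC32 cells after 48 h compound exposure. Primary: MIPE 11-point, 0.78 nM–46 µM; NPC 8-point, 0.59 nM–46 µM. Confirmatory: 11-point dilutions.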

[8] = qHTS of pediatric cancer cell lines to identify multiple opportunities for drug repurposing: Primary screen for DAOY cells (AID 1347090);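 also: series mostly up to about 46 µM; plate controls were DMSO for no effect and bortezomib for full effect; nearly all actives have a fitted effect of over 55% in size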
How it was run: (§1)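 Viability measured as metabolically active cells via CellTiter-Glo luminescence following 48 hours of compound exposure, 11-point dilutions in confirmatory testing. 500-1,000 cells/well plated 5 hours before dosing; controls were DMSO and 2.3 µM bortezomib.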

[9] = qHTS of pediatric cancer cell lines to identify multiple opportunities for drug repurposing: Primary screen for SJ-GBM2 cells (AID 1347091);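 also: plate controls were DMSO neutral control for no effect and bortezomib for full effect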
How it was run: as §1

[10] = qHTS of pediatric cancer cell lines to identify multiple opportunities for drug repurposing: Primary screen for A673 cells (AID 1347092); also: % is scaled to controls: 0 for no effect and ±100 for the full control effect; nearly all actives have a fitted effect of over 45% in size
How it was run: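 A673 cells (500-1,000 cells/well in growth media) were pre-incubated 5 h at 37 degrees C, then exposed to compounds for 48 h. Viability was read as CellTiter-Glo luminescence; concentration-response curves came directly from the primary screen.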

[11] = qHTS of pediatric cancer cell lines to identify multiple opportunities for drug repurposing: Primary screen for NB-EBc1 cells (AID 1347095);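 also: plate controls were DMSO neutral control for no effect and bortezomib for full effect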
How it was run: (§2)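 Readout: CellTiter-Glo luminescence, 48 h treatment. Controls DMSO (neutral) and bortezomib 2.3 µM final (positive). Potency and efficacy taken from primary-screen concentration-response curves.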

[12] = qHTS of pediatric cancer cell lines to identify multiple opportunities for drug repurposing: Primary screen for U-2 OS cells (AID 1347096);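 also: plate controls were DMSO wells for no effect and bortezomib positive control wells for full effect; nearly all actives have a fitted effect of over 50% in size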
How it was run: (§3)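 Viability after 48 h compound treatment at 37C, 500-1,000 cells/well, read as ATP luminescence with CellTiter-Glo. Primary screens used 11-point (MIPE, 0.78 nM-46 µM) or 8-point (NPC, 0.59 nM-46 µM) final concentrations; follow-up screens used 11-point dilutions.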

[13] = qHTS of pediatric cancer cell lines to identify multiple opportunities for drug repurposing: Primary screen for Saos-2 cells (AID 1347097); also: % is scaled to controls: 0 for no effect and ±100 for the full control effect; nearly all actives have a fitted effect of over 40% in size
How it was run: as §2

[14] = qHTS of pediatric cancer cell lines to identify multiple opportunities for drug repurposing: Primary screen for NB1643 cells (AID 1347099);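 also: plate controls were DMSO neutral control for no effect and bortezomib positive control for full effect; nearly all actives have a fitted effect of over 50% in size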
How it was run: as §2

[15] = qHTS of pediatric cancer cell lines to identify multiple opportunities for drug repurposing: Primary screen for LAN-5 cells (AID 1347100);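 also: plate controls were DMSO neutral control for no effect and bortezomib positive control for full effect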
How it was run: as §3

[16] = qHTS of pediatric cancer cell lines to identify multiple opportunities for drug repurposing: Primary screen for BT-37 cells (AID 1347094);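 also: series mostly up to about 57 µM; plate controls were DMSO for no effect and bortezomib for full effect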
How it was run: as §2

[17] = qHTS of pediatric cancer cell lines to identify multiple opportunities for drug repurposing: Primary screen for SK-N-SH cells (AID 1347098); also: % is scaled to controls: 0 for no effect and ±100 for the full control effect; nearly all actives have a fitted effect of over 65% in size
How it was run: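 Cells (500-1,000/well) rested 5 h, then received compounds for 48 h; metabolically active cells were measured by CellTiter-Glo luminescence. Final concentrations spanned up to 46 µM (MIPE, 11-point) or 0.59 nM-46 µM (NPC, 8-point) in primary screens, 11-point in follow-ups.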

[18] = qHTS of pediatric cancer cell lines to identify multiple opportunities for drug repurposing: Primary screen for SK-N-MC cells (AID 1347093);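 also: series mostly up to about 46 µM; plate controls were DMSO neutral control for no effect and bortezomib for full effect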
How it was run: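 Metabolically active cells were quantified by ATP-dependent luminescence (CellTiter-Glo, 15 min at room temperature) following 48 h treatment. Cells had been plated at 500-1,000 per well and settled for 5 h beforehand.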

CC(C)=CCC[C@@](C)(O)[C@H]1CC=C(C)CC1
inactive: outcome [1] | outcome [2] | outcome [3] | outcome [4] | outcome [5] | outcome [6] | outcome [7] | outcome [8] | outcome [9] | outcome [10] | outcome [11] | outcome [12] | outcome [13] | Potency [14] | outcome [15]

O=C(O)Cn1c(C(=O)Nc2nc(-c3ccccc3Cl)cs2)cc2ccccc21
inactive: outcome [1] | outcome [2] | outcome [3] | outcome [4] | outcome [5] | outcome [6] | outcome [7] | outcome [8] | outcome [9] | outcome [10] | outcome [16] | outcome [11] | outcome [13] | outcome [17] | Potency [14] | outcome [15]

C[N+](C)(C)CC[N+]1(C)Cc2c(Cl)c(Cl)c(Cl)c(Cl)c2C1
inactive: outcome [1] | outcome [2] | outcome [3] | outcome [4] | outcome [5] | outcome [6] | outcome [7] | outcome [8] | outcome [9] | outcome [10] | outcome [16] | outcome [11] | outcome [12] | outcome [13] | outcome [17] | Potency [14] | outcome [15]

C[C@@H](c1ncncc1F)C(O)(Cn1cncn1)c1ccc(F)cc1F (stereo not given in full)
inactive: outcome [1] | outcome [2] | outcome [3] | outcome [4] | outcome [5] | outcome [6] | outcome [7] | outcome [8] | outcome [9] | outcome [10] | outcome [16] | outcome [11] | outcome [12] | outcome [13] | outcome [17] | Potency [14] | outcome [15]

CC(=O)SC[C@@H](Cc1ccccc1)C(=O)NCC(=O)OCc1ccccc1
inactive: outcome [1] | outcome [2] | outcome [3] | outcome [4] | outcome [5] | outcome [6] | outcome [7] | outcome [8] | outcome [9] | outcome [10] | outcome [16] | outcome [11] | outcome [12] | outcome [13] | Potency [14] | outcome [15]

CCCCCOC(=O)Nc1nc(=O)n([C@@H]2O[C@H](C)[C@@H](O)[C@H]2O)cc1F
inactive: outcome [1] | outcome [2] | outcome [3] | outcome [4] | outcome [5] | outcome [6] | outcome [7] | outcome [8] | outcome [9] | outcome [10] | outcome [11] | outcome [12] | outcome [13] | outcome [17] | Potency [14] | outcome [15]

NC(N)=NCCN1CCCCCCC1
inactive: activity change, negative = inhibition [1] 6.93% [at 0.568 µM] | activity change, negative = inhibition [2] -3.82% [at 0.568 µM] | outcome [3] | outcome [4] | outcome [5] | activity change, negative = inhibition [6] -1.99% [at 0.593 µM] | activity change, negative = cytotoxic [7] 19.1% [at 0.594 µM] | activity change, negative = cytotoxic [8] 7.11% [at 0.597 µM] | activity change, negative = cytotoxic [9] 15.5% [at 0.597 µM] | activity change, negative = cytotoxic [10] 2.24% [at 0.597 µM] | activity change, negative = cytotoxic [16] 4.17% [at 0.745 µM] | activity change, negative = cytotoxic [11] 19.5% [at 0.597 µM] | activity change, negative = cytotoxic [13] 2.27% [at 0.597 µM] | activity change, negative = cytotoxic [14] 6.64% [at 0.597 µM] | activity change, negative = cytotoxic [15] 4.87% [at 0.597 µM]

NC(=O)c1ccc([N+](=O)[O-])cc1Cl
inactive: outcome [1] | outcome [2] | outcome [3] | outcome [4] | outcome [5] | outcome [6] | outcome [7] | outcome [8] | outcome [9] | outcome [10] | outcome [11] | outcome [12] | outcome [13] | outcome [17] | Potency [14] | outcome [15]

CC(=O)Nc1ccccc1
inactive: outcome [1] | outcome [2] | outcome [3] | outcome [4] | outcome [5] | outcome [6] | outcome [7] | outcome [8] | outcome [9] | outcome [10] | outcome [16] | outcome [11] | outcome [13] | outcome [17] | Potency [14] | outcome [15]

O=C(O)Cc1cn(-c2ccccc2)nc1-c1ccc(Cl)cc1
inactive: outcome [1] | outcome [2] | outcome [3] | outcome [4] | outcome [5] | outcome [6] | outcome [7] | outcome [8] | outcome [9] | outcome [10] | outcome [16] | outcome [11] | outcome [12] | outcome [13] | outcome [15]

O=C(O)C(S)C(S)C(=O)O (stereo not given)
inactive: outcome [1] | outcome [2] | outcome [3] | outcome [4] | outcome [6] | outcome [7] | outcome [8] | outcome [9] | outcome [10] | Potency [18] | outcome [16] | outcome [11] | outcome [12] | outcome [13] | outcome [17] | Potency [14] | outcome [15]

Cc1c(NC(C)C)c(=O)n(-c2ccccc2)n1C
inactive: outcome [1] | outcome [2] | outcome [3] | outcome [4] | outcome [5] | outcome [6] | outcome [7] | outcome [8] | outcome [10] | Potency [18] | outcome [16] | outcome [11] | outcome [12] | outcome [17] | Potency [14] | outcome [15]

CN[C@@H]1[C@@H](O)[C@@H](O[C@@H]2[C@H](O)[C@H](O[C@H]3OC(CN)=CC[C@H]3N)[C@@H](N)C[C@H]2N)OCC1(C)O (stereo not given in full)
inactive: outcome [1] | outcome [2] | outcome [3] | outcome [4] | outcome [5] | outcome [6] | outcome [7] | outcome [8] | outcome [10] | Potency [18] | outcome [16] | outcome [11] | outcome [12] | outcome [13] | outcome [17] | Potency [14] | outcome [15]

CC1(C)S[C@@H]2[C@H](N=CN3CCCCCC3)C(=O)N2[C@H]1C(=O)O
inactive: outcome [1] | outcome [2] | outcome [3] | outcome [4] | outcome [5] | outcome [6] | outcome [7] | outcome [8] | outcome [10] | outcome [16] | outcome [11] | outcome [12] | outcome [13] | Potency [14] | outcome [15]

CCN[C@H]1CN(CCCOC)S(=O)(=O)c2sc(S(N)(=O)=O)cc21
inactive: outcome [1] | outcome [2] | outcome [3] | outcome [4] | outcome [5] | outcome [6] | outcome [7] | outcome [8] | outcome [10] | Potency [18] | outcome [16] | outcome [11] | outcome [13] | outcome [17] | outcome [15]

COc1cc(C(=O)NCCCCCC(=O)O)cc(OC)c1OC
inactive: outcome [1] | outcome [2] | outcome [3] | outcome [4] | outcome [5] | outcome [6] | outcome [7] | outcome [8] | outcome [10] | outcome [16] | outcome [11] | outcome [12] | outcome [13] | outcome [17] | Potency [14] | outcome [15]
